Tau FP inhib = qHTS for Inhibitors of Tau Fibril Formation, Fluorescence Polarization; Microtubule-associated protein tau (Homo sapiens), P10636; K18 P301L tau heparin fibrillization, Alexa594 FP, 6 h; Potency, µM (highest dose often 57.7 µM), actives largely listed as inhibitors; actives 0.39% (n = 280,000); AID 1468, 2008; also: nearly all actives have a fitted effect of over 55% in size
Target sequence (P10636 561-689 P618L limits assumed): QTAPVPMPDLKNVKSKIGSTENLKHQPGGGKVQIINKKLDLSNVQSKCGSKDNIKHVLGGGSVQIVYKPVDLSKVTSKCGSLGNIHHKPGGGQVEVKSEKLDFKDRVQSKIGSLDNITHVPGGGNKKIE
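Steps: dispense K18 P301L tau (15 uM plus 0.24 uM Alexa 594 tracer, final) in pH 7 sodium acetate; add compound; add heparin (20 uM final); incubate 6 hr, 37 C; add ThT (30 uM final); after 1 hr ambient, read FP.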
Tau ThT inhib = qHTS for Inhibitors of Tau Fibril Formation, Thioflavin T Binding. Microtubule-associated protein tau (Homo sapiens), P10636. recombinant tau K18 P301L, heparin-induced fibrillization, ThT fluorescence. Potency, µM (titrated, usually from 57.4 µM), actives largely listed as inhibitors. actives 2.1% (n = 270,000); also: nearly all actives have a fitted effect of over 55% in size
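K18 P301L tau (15 uM + 0.24 uM Alexa 594-tagged), heparin 20 uM, NaOAc pH 7, 6 h 37 C; ThT 30 uM, 1 h RT, ex 450/em 510 nm.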
Tau fluor cs = Counterscreen qHTS for Inhibitors of Tau Fibril Formation, Fluorescence Polarization. actives 0.93% (n = 280,000). tau K18 P301L Alexa594 fluorescence, heparin fibrillization. Potency, µM (series often up to 57.7 µM); also: nearly all actives have a fitted effect of over 55% in size
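Human tau K18 P301L (15 uM unlabeled, 0.24 uM Alexa 594-labeled) in 100 mM sodium acetate pH 7 with 20 uM heparin, 6 hr at 37 C. ThT 30 uM added, 1 hr ambient; Alexa 594 FP and total fluorescence read at 555/632 nm.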
Coupling enz = qHTS Assay for Inhibitors of Fructose-1,6-bisphosphate Aldolase from Giardia Lamblia: Coupling assay counterscreen | coupling enzyme system counterscreen, AmpLite Red fluorescence | activity change, negative = inhibition, % at 58.2 µM, hits read low | actives 0.67% (n = 290,000) | AID 2472, 2010; in the data active = activity change below about -30%
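First, compound is pin-transferred into glyceraldehyde-3-phosphate coupling-enzyme reagent at 57.5 uM final and held 10 min at RT. Next, substrate, coupling system and AmpLite Red are added. After 20 min RT, fluorescence (525/598 nm) is read.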
USP1-UAF1 inh = Inhibitors of USP1/UAF1: Primary Screen | actives 0.23% (n = 390,000) | recombinant USP1/UAF1, Ub-Rhodamine cleavage fluorescence | Potency, µM (series often up to 57.1 µM), actives largely listed as inhibitors | Ubiquitin carboxyl-terminal hydrolase 1 (Homo sapiens), O94782; also: nearly all actives have a fitted effect of over 60% in size
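1 nM enzyme complex + cpd, 15 min RT; start with Ub-Rho 150nM final; kinetic fluorescence ex 480/em 540, 6 reads q60 s. Buffer 50mM HEPES pH 7.8, 0.5mM EDTA, 0.1 mg/ml BSA, 1mM TCEP, 0.01% Tween-20.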
A number is an active result; . = inactive; ? = inconclusive; / = not tested or not shown; [ ] = another dose, or the depositor's remark. This is a sample that favours compounds with a hit; in the whole collection about 2.3% have one here. Unless noted, calls follow the shape of the dose curve; as a rule, active = well fitted curve in the direction sought with a large enough effect; inconclusive = small, poorly fitted or top-dose-only effect, or another doubt; inactive = no such curve, though single readings can be large; an effect the other way counts as inactive or inconclusive.

SMILES	Tau FP inhib	Tau ThT inhib	Tau fluor cs	Coupling enz	USP1-UAF1 inh
COc1ccc(NC(=O)CSc2nc(-c3ccc(OC)cc3)[nH]c2-c2ccc(F)cc2)cc1	.	.	?	/	.
Cc1ccc(Nc2nc(N)c([N+](=O)[O-])c(NCc3ccco3)n2)cc1C	?	15.8µM	28.2µM[quencher]	.	.
COc1cc(NC(=O)N2CCC(CN3CCCC3)CC2)cc(OC)c1OC	.	.	.	/	.
COc1cc(C(=O)Nc2ccc3nc(N4CCN(C)CC4)cc(C)c3c2)cc(OC)c1OC	/	/	/	.	.
Nc1cc(-c2cccc(F)c2)nn1S(=O)(=O)c1cccc2nsnc12	.	.	.	.	.
CCc1cccc(NC(=O)CC2Oc3ccc(C)cc3NC2=O)c1 (configuration not stated)	.	.	.	/	.
COc1ccc(NC(=O)c2c(N)c(C(=O)c3ccc(C)cc3)n3ccccc23)cc1OC	.	.	.	/	.
Cc1cc(C)c2c(CC(=O)Nc3ccc(S(=O)(=O)N4CCCC(C)C4)cc3)coc2c1 (configuration not stated)	14.1µM	.	?	/	.
N#CC1=C2SCN(Cc3ccccc3)CN2C(=O)CC1c1ccc2c(c1)OCO2 (configuration not stated)	?	20µM	.	-32	.
O=C(CSc1nnc(-c2ccncc2)o1)c1cccc([N+](=O)[O-])c1	.	?	.	.	.
C/C(=N\NC(=O)c1cccc(N/N=C(\C)c2ccc([N+](=O)[O-])cc2)c1)c1ccc([N+](=O)[O-])cc1	.	0.5µM	?	.	.
N#C/C(=C\c1ccc(O)c([N+](=O)[O-])c1)C(=O)NCc1ccccc1	.	15.8µM	.	.	.
Cc1nc(NC2CCCCC2)c2nc(-c3ccccc3)n(CCN(C)C)c2n1	.	.	.	.	/
Cc1ccc(NC(=O)CC2Nc3cccc4cccc(c34)NC2=O)cc1 (configuration not stated)	?	14µM	14µM[quencher]	/	.
Oc1ccc(N=Cc2ccc(-c3cccs3)s2)cc1	14µM	7.9µM	?	-51	13µM
COc1ccc(-c2csc(-c3[nH]cnc3N)n2)cc1	.	11µM	16µM[quencher]	.	.
O=C(Nc1ncnc2c1ncn2[C@@H]1O[C@@H]2COP(=O)(O)O[C@H]2[C@H]1O)c1ccccc1	/	/	/	.	/
Cc1cc(NC(=O)COc2cccc3cccnc23)no1	.	?	.	-32	/
COc1ccc(CNC(=O)CCc2nnc3n(CC(C)C)c(=O)c4ccccc4n23)cc1	.	.	.	/	?
N#Cc1c(Nc2ccccc2)sc(C(=O)c2ccc(F)cc2)c1N	.	?	?	.	.
CC(=O)N1CCN(c2ccc([N+](=O)[O-])c(NCC3CCCO3)c2)CC1 (configuration not stated)	.	14µM	.	.	.
COC(=O)c1ccccc1NC(=O)CSc1nc2ccsc2c(=O)n1CCC(C)C	.	.	.	/	.
CCN(CC)c1ccc(/C=N/Nc2ccc(C)cc2)c(O)c1	.	25µM	?	.	.
COCC(C)N1C(=O)Cc2c1nc(N)c1c(N)nc(N3CCN(c4ccccc4F)CC3)c(C#N)c21 (configuration not stated)	?	25.1µM	?	.	.
CCOC(=O)c1ccc(Oc2cn[nH]c2-c2ccc(OCC(=O)NN)cc2O)cc1	/	/	/	.	.
SMILES	Tau FP inhib	Tau ThT inhib	Tau fluor cs	Coupling enz	USP1-UAF1 inh
S=C(Nc1ccc2nccnc2c1)N1CCOCC1	?	25.1µM	.	-34.3	.
O=c1nc2s/c(=C\c3ccc(-c4ccccc4[N+](=O)[O-])o3)c(=O)n2nc1-c1ccccc1	?	7.1µM	?	-50	?
CCC/C=C/C(C)O (configuration not stated)	.	.	.	.	/
Cc1c(NC(=O)Cc2ccc(F)cc2)cccc1-c1nc2cccnc2s1	?	.	20µM[quencher]	/	.
CCOC(=O)c1c(-c2cccc([N+](=O)[O-])c2)csc1NC(=O)C1CC1	.	?	.	.	?
COc1ccc2nc(NC(=O)c3nc(S(=O)(=O)Cc4ccccc4)ncc3Cl)sc2c1	.	8.9µM	?	/	.
Cc1cc(N)n2ncc(-c3cccc(Br)c3)c2n1	.	?	16µM[quencher]	.	.
CC(=O)C1=C(c2ccc(Cl)c(Cl)c2)N(C(C)=O)n2cnnc2S1	?	4.47µM	?	/	?
COC(=O)c1cc2c(-c3ccccc3)cc3ccccn3c-2c1C(=O)OC	.	15.8µM	?	.	?
COc1cccc(N2CCN(c3ncnc4c3[nH]c3ccc(F)cc34)CC2C)c1 (configuration not stated)	?	?	17.8µM[quencher]	.	.
O=C(CCSCc1cccc(Cl)c1)NCc1ccccc1Cl	.	.	.	/	.
O=C1/C(=C/c2cccs2)SC(=S)N1c1ccccc1	.	.	.	.	.
COc1ccc(NC(=S)Nc2ccccc2)cc1	.	.	.	.	.
CCOc1ccc(C2=C(C(=O)CC)Sc3nncn3N2C(=O)CC)cc1	.	3.16µM	.	/	?
Oc1ccc2ccccc2c1/C=N/c1nc2c(s1)CCCC2	?	32µM	?	-40	.
COc1ccc(-c2c(C#N)c(C)nc3c2C(=O)c2ccccc2-3)cc1	.	.	.	.	.
Cc1ccccc1CSc1cn(CC(=O)N2CCCC2)c2ccccc12	.	?	.	/	.
CCOC(=O)c1cccc(Nc2ccc3cc(S(=O)(=O)N4CCCCC4)ccc3n2)c1	?	?	11.2µM[quencher]	/	.
CCOC(=O)c1c(C)[nH]c(CCC(=O)Nc2cc(C)ccc2OC)c1C	.	.	.	/	.
CC(N=Cc1cc([N+](=O)[O-])ccc1O)c1ccccc1 (configuration not stated)	.	.	.	.	.
COc1ccccc1NS(=O)(=O)c1cc(NC(=O)Nc2cccc(C)c2)ccc1N1CCCCC1	28µM	?	?	.	.
CCC(=O)C1=C(c2ccc(F)cc2)N(C(=O)CC)n2cnnc2S1	?	10µM	.	/	?
COc1ccc(OC)c(S(=O)(=O)NCC(c2cccs2)S(=O)(=O)c2ccc(F)cc2)c1 (configuration not stated)	.	.	.	/	.
Oc1cccc(-c2nc(-c3cccs3)c(-c3cccs3)[nH]2)c1	?	16µM	13µM[quencher]	/	.
Cc1cc(C)nc(NN=CC2=C(N3CCOCC3)/C(=C/c3ccc(Cl)cc3)CC2)n1	/	/	/	/	.
Cc1ccc(C(=O)C(NC(=O)c2ccco2)Nc2sc3c(c2C(N)=O)CCCC3)cc1 (configuration not stated)	.	28µM	?	.	/
CC(C)n1c(=O)[nH]c2ccccc21	.	.	.	.	.
Cc1ccccc1OCc1nnc(SCc2cc(=O)c3cc(F)ccc3[nH]2)n1C	.	.	.	/	.
CC(=O)n1cc(N(C(=O)CCl)c2ccc([N+](=O)[O-])cc2)c2ccccc21	.	28µM	?	.	.
CC(C)C[C@H](NC(=O)c1[nH]cnc1C(=O)Nc1ccc(Cl)cc1)C(=O)OC(C)(C)C	11µM	.	.	.	.

Bioassay records deposited in PubChem by National Center for Advancing Translational Sciences (NCATS).
